Measured values taken from PubChem BioAssay (EPA / NIEHS).
Results filed as inconclusive are left out. Some compounds were tested as several samples or in several runs, with calls that do not always agree. Active and inactive are the calls of the source. Rule for the calls, unless noted: active = hit-call score of the fitted dose curve at least 0.9, where 1 is the maximum; inactive = score below 0.9.

Experiment: CCTE_Mundy_HCI_Cortical_NOG_NeuronCount: CCTE's Neurite Outgrowth Assay in rat cortical cells for Neuron Count, Mundy Lab (AID 2284236; active = hit-call score of the fitted dose curve at least 0.9, where 1 is the maximum;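 note: neurons counted by imaging betaIII-tubulin and Hoechst stained cortical cells; cells exposed to compound for about 48 hours before fixation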)
Outline: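 Read-out: neuron number by high-content imaging of betaIII-tubulin (Alexa Fluor-488) and Hoechst-labelled rat primary cortical cells.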

Row | SMILES | outcome | AC50
1 | CC(C)(C)C(=O)C(Oc1ccc(Cl)cc1)n1cncn1 (stereo not given) | inactive | 
2 | Cc1c(COC(=O)[C@@H]2[C@H](/C=C(\Cl)C(F)(F)F)C2(C)C)cccc1-c1ccccc1 |  | 21.2 µM (active)
3 | O=C(Nc1ccccc1-c1ccc(Cl)cc1)c1cccnc1Cl | inactive | 
4 | CS(=O)(=O)c1cc(C(F)(F)F)ccc1C(=O)c1cnoc1C1CC1 |  | 9.92 µM (active)
5 | CN/C(=N\[N+](=O)[O-])NCc1cnc(Cl)s1 | inactive | 
6 | CO/N=C(/C1=NOCCO1)c1ccccc1Oc1ncnc(Oc2ccccc2Cl)c1F |  | 10.9 µM (active)
7 | CCSC(=O)N1CCCCCC1 | inactive | 
8 | CCNC(=O)NC(=O)C(C#N)=NOC | inactive | 
9 | COP(=S)(OC)SCn1nnc2ccccc2c1=O | inactive | 
10 | CCN(CC)c1nc(C)cc(OP(=S)(OC)OC)n1 |  | 80.8 µM (active)
11 | C=C(C)CN(CC)c1c([N+](=O)[O-])cc(C(F)(F)F)cc1[N+](=O)[O-] |  | 50 µM (active)
12 | CCOP(=O)(OCC)Oc1nc(Cl)c(Cl)cc1Cl | inactive | 

Experiment: CCTE_Mundy_HCI_Cortical_NOG_BPCount: CCTE's Neurite Outgrowth Assay in rat cortical cells for Branch Point Count, Mundy Lab (AID 2284237);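 for AC50: branch points counted about two days after chemical exposure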
Outline: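 Measured 50.33 h after dosing, this morphology endpoint uses rat primary cortical cultures labelled for betaIII-tubulin. Branch points are quantified by high-content imaging, with DMSO as negative control and baseline.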

Row | SMILES | outcome | AC50
13 | COP(=O)(OC)O/C(C)=C/C(=O)N(C)C | inactive | 
14 | CS(=O)(=O)c1ccc(C(=O)C2C(=O)CCCC2=O)c([N+](=O)[O-])c1 | inactive | 
15 | CC(C)(C)C(=O)C(Oc1ccc(Cl)cc1)n1cncn1 (stereo not given) |  | 33.2 µM (active)
16 | CC1(C)C(C=C(Cl)Cl)C1C(=O)OC(C#N)c1cccc(Oc2ccccc2)c1 (stereo not given) | inactive | 
17 | Cc1c(COC(=O)[C@@H]2[C@H](/C=C(\Cl)C(F)(F)F)C2(C)C)cccc1-c1ccccc1 |  | 25.9 µM (active)
18 | O=C(Nc1ccccc1-c1ccc(Cl)cc1)c1cccnc1Cl | inactive | 
19 | CNC(=O)Oc1cccc2ccccc12 | inactive | 
20 | CS(=O)(=O)c1cc(C(F)(F)F)ccc1C(=O)c1cnoc1C1CC1 | inactive | 
21 | CN/C(=N\[N+](=O)[O-])NCc1cnc(Cl)s1 | inactive | 
22 | N#CN=C1SCCN1Cc1ccc(Cl)nc1 | inactive | 
23 | COC(=O)N(C(=O)N1CO[C@@]2(C(=O)OC)Cc3cc(Cl)ccc3C2=N1)c1ccc(OC(F)(F)F)cc1 | inactive | 
24 | CO/N=C(/C1=NOCCO1)c1ccccc1Oc1ncnc(Oc2ccccc2Cl)c1F |  | 2.55 µM (active)
25 | CCSC(=O)N1CCCCCC1 | inactive | 
26 | CCNC(=O)NC(=O)C(C#N)=NOC | inactive | 
27 | COP(=S)(OC)SCn1nnc2ccccc2c1=O | inactive | 
28 | CCN(CC)c1nc(C)cc(OP(=S)(OC)OC)n1 |  | 90.6 µM (active)
29 | C=C(C)CN(CC)c1c([N+](=O)[O-])cc(C(F)(F)F)cc1[N+](=O)[O-] |  | 50 µM (active)
30 | CCOP(=O)(OCC)Oc1nc(Cl)c(Cl)cc1Cl | inactive | 

Experiment: CCTE_Mundy_HCI_hNP1_Casp3_7: CCTE's Caspase-Glo 3/7 Assay in human neuroprogenitor cells for Apoptosis, Mundy Lab (AID 2284240)
Outline: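 Apoptosis is scored by activated caspase-3/7 luminescence in WA09-derived neural progenitor cells, measured 26.5 h after chemical dosing. Values represent gain of signal relative to DMSO vehicle.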

Row | SMILES | outcome | AC50
31 | COP(=O)(OC)O/C(C)=C/C(=O)N(C)C | inactive | 
32 | CS(=O)(=O)c1ccc(C(=O)C2C(=O)CCCC2=O)c([N+](=O)[O-])c1 | inactive | 
33 | CC(C)(C)C(=O)C(Oc1ccc(Cl)cc1)n1cncn1 (stereo not given) | inactive | 
34 | CC1(C)C(C=C(Cl)Cl)C1C(=O)OC(C#N)c1cccc(Oc2ccccc2)c1 (stereo not given) | inactive | 
35 | Cc1c(COC(=O)[C@@H]2[C@H](/C=C(\Cl)C(F)(F)F)C2(C)C)cccc1-c1ccccc1 |  | 10.3 µM (active)
36 | O=C(Nc1ccccc1-c1ccc(Cl)cc1)c1cccnc1Cl | inactive | 
37 | CNC(=O)Oc1cccc2ccccc12 | inactive | 
38 | CS(=O)(=O)c1cc(C(F)(F)F)ccc1C(=O)c1cnoc1C1CC1 | inactive | 
39 | CN/C(=N\[N+](=O)[O-])NCc1cnc(Cl)s1 | inactive | 
40 | N#CN=C1SCCN1Cc1ccc(Cl)nc1 | inactive | 
41 | COC(=O)N(C(=O)N1CO[C@@]2(C(=O)OC)Cc3cc(Cl)ccc3C2=N1)c1ccc(OC(F)(F)F)cc1 | inactive | 
42 | CO/N=C(/C1=NOCCO1)c1ccccc1Oc1ncnc(Oc2ccccc2Cl)c1F |  | 90 µM (active)
43 | CCSC(=O)N1CCCCCC1 | inactive | 
44 | CCNC(=O)NC(=O)C(C#N)=NOC | inactive | 
45 | COP(=S)(OC)SCn1nnc2ccccc2c1=O | inactive | 
46 | CCN(CC)c1nc(C)cc(OP(=S)(OC)OC)n1 |  | 75.1 µM (active)
47 | C=C(C)CN(CC)c1c([N+](=O)[O-])cc(C(F)(F)F)cc1[N+](=O)[O-] |  | 77.5 µM (active)
48 | CCOP(=O)(OCC)Oc1nc(Cl)c(Cl)cc1Cl | inactive | 50 µM (active)

Experiment: CCTE_Mundy_HCI_hNP1_CellTiter: CCTE's Cell Titer-Glo 2 Assay in human neuroprogenitor cells for Viability, Mundy Lab (AID 2284241; active = hit-call score of the fitted dose curve at least 0.9, where 1 is the maximum;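 for AC50: a hit is a drop in ATP luminescence versus DMSO meaning reduced viability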)
Outline: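 Human neural progenitor cells (hNP1, WA09-derived) were plated on poly-L-ornithine/laminin and grown 40 to 44 hours at 37 °C, 5% CO2 before chemical addition. Twenty-four hours later, ATP was measured by CellTiter-Glo luminescence; loss of signal versus DMSO indicates reduced viability.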

Row | SMILES | outcome | AC50
49 | CS(=O)(=O)c1ccc(C(=O)C2C(=O)CCCC2=O)c([N+](=O)[O-])c1 | inactive | 
50 | CC(C)(C)C(=O)C(Oc1ccc(Cl)cc1)n1cncn1 (stereo not given) | inactive | 
51 | CC1(C)C(C=C(Cl)Cl)C1C(=O)OC(C#N)c1cccc(Oc2ccccc2)c1 (stereo not given) | inactive | 
52 | Cc1c(COC(=O)[C@@H]2[C@H](/C=C(\Cl)C(F)(F)F)C2(C)C)cccc1-c1ccccc1 |  | 9.1 µM (active)
53 | O=C(Nc1ccccc1-c1ccc(Cl)cc1)c1cccnc1Cl | inactive | 
54 | CNC(=O)Oc1cccc2ccccc12 | inactive | 
55 | CS(=O)(=O)c1cc(C(F)(F)F)ccc1C(=O)c1cnoc1C1CC1 | inactive | 
56 | CN/C(=N\[N+](=O)[O-])NCc1cnc(Cl)s1 | inactive | 
57 | N#CN=C1SCCN1Cc1ccc(Cl)nc1 | inactive | 
58 | COC(=O)N(C(=O)N1CO[C@@]2(C(=O)OC)Cc3cc(Cl)ccc3C2=N1)c1ccc(OC(F)(F)F)cc1 | inactive | 
59 | CCSC(=O)N1CCCCCC1 | inactive | 
60 | CCNC(=O)NC(=O)C(C#N)=NOC | inactive | 
61 | COP(=S)(OC)SCn1nnc2ccccc2c1=O | inactive | 
62 | CCN(CC)c1nc(C)cc(OP(=S)(OC)OC)n1 |  | 71.4 µM (active)
63 | C=C(C)CN(CC)c1c([N+](=O)[O-])cc(C(F)(F)F)cc1[N+](=O)[O-] |  | 31.5 µM (active)
64 | CCOP(=O)(OCC)Oc1nc(Cl)c(Cl)cc1Cl | inactive | 
